# According to PubChem BioAssay AID463173 (ICCB-Longwood Screening Facility, Harvard Medical School, 2010):
# Among all 52,000 compounds or so, about 4,300 (8.3%) were called active. The entries come from a sample that favours actives as a whole. A number with no mark means an inactive call. No stated cut-off is given here; in the data, active means survival mostly below about 52% (no sharp cut-off); inactive means mostly above about 56%.
# Test system: DeltatarO mutant
# Assay: growth inhibition of S. aureus wild type versus tarO mutant, primary screen, teichoic acid synthesis inhibitors, RN4220, OD600 (AID 463173)
# Settings: OD600, 18 h, stronger effect = lower value, screened at 18.75 µg/mL (by protocol)
row,Compound,survival
1,O=C(NCCO)c1nc2ccccc2s1,73%
2,CC(C)c1ccc(OCC(O)CN2CCN(c3ccc(F)cc3)CC2)cc1 (stereo not given),56%
3,CCOC(=O)c1ccc(Nc2c(-c3ccc(N(C)C)cc3)nc3nc[nH]n23)cc1,102%
4,Cc1ccc(S(=O)(=O)Cn2nnnc2CN2CCC(Cc3ccccc3)CC2)cc1,100%
5,CCOc1ccc(C(=O)/C=C/c2cn(CC(O)CN3CCCCCC3)c3ccccc23)cc1 (stereo not given),1% (active)
6,COc1ccc(C(=O)Nc2nnc(S(=O)(=O)N3CCN(c4ccc(F)cc4)CC3)s2)cc1,56%
7,COc1ccc(CNC(=O)CCC(=O)N2CC3CCCN3c3ccccc32)cc1 (stereo not given),71%
8,COc1ccc(C(=O)Nc2nc3ccccc3n2CCOc2ccc(Cl)cc2)cc1,-5% (active)
9,COc1ccc(Cl)cc1NC(=O)CN(C)S(=O)(=O)c1ccc2c(c1)CCCN2C(C)=O,78%
10,Cc1ccc(C)c(NC(=O)CSc2nc3nccnc3c(=O)n2CCc2c[nH]c3ccccc23)c1,37% (active)
11,COc1cc(C2CC(=O)c3c([nH]c(C(=O)OC4CCCC4)c3C)C2)cc(OC)c1OC (stereo not given),51% (active)
12,Cc1ccc(N2CCN(C(=O)c3c(C)oc4ncnc(N5CCCCC5)c34)CC2)c(C)c1,77%
13,O=C(O)c1cccc(Nc2ncnc3ccc(Br)cc23)c1,119%
14,CCC1CCCCN1C(=O)CSc1nc2c([nH]c3ccccc32)c(=O)n1-c1ccc(OC)cc1 (stereo not given),25% (active)
15,Cc1ccc(-n2c(SCc3nc(-c4ccc(Cl)cc4)no3)nnc2-c2ccncc2)cc1,37% (active)
16,O=C(C1CCC(Cn2c(=O)c3sccc3n(Cc3ccccc3)c2=O)CC1)N1CCCCC1 (stereo not given),78%
17,CC(C)NC(=O)CSc1nc(-c2ccco2)cc(C(F)(F)F)n1,64%
18,COc1ccc(-c2nc3ccccc3s2)cc1NC(=O)c1cc2ccccc2o1,38% (active)
19,Cc1nn(C(=O)c2cccc(Cl)c2)c(C)c1S(=O)(=O)N1CCOCC1,82%
20,O=C(Cn1nc(C(F)(F)F)c2c1CCC2)Nc1ccc(Cl)cc1,54%
21,CN1C(=O)Cc2cc(S(=O)(=O)NCc3ccccc3Cl)ccc21,90%
22,Cc1cccc(CCNC(=O)C2CCCN(S(=O)(=O)c3ccc4c(c3)oc(=O)n4C)C2)c1 (stereo not given),102%
23,CCCCNC(=O)CSc1nc2cc3c(cc2c(=O)n1CCCC(=O)NCCc1ccc(OC)c(OC)c1)OCO3,109%

row,Compound,survival
1,Cc1ccc(OCCCC(=O)Nc2ccc3c(c2)OCO3)cc1,100%
2,COc1ccc(N(C)C(=O)Cn2cc(S(=O)(=O)N3CCN(c4ccccc4F)CC3)c3ccccc3c2=O)c(OC)c1,97%
3,COc1ccc(-c2noc(-c3ccc(N4CCN(C)CC4)c([N+](=O)[O-])c3)n2)cc1OC,50%
4,COc1ccc(OC)c(S(=O)(=O)Nc2cccc(-c3ccc(N4CCCCC4)nn3)c2)c1,83%
5,Cc1ccc(S(=O)(=O)C(CNC(=O)c2ccc(F)c(F)c2)c2ccco2)cc1 (stereo not given),-5% (active)
6,COc1ccc2sc(N3C(=O)C4CC=C(C)CC4C3=O)nc2c1 (stereo not given),103%
7,COc1ccc(C(=O)Nc2ccc3nc4c(c(Nc5ccc(OC)c(OC)c5)c3c2)CCCC4)c(OC)c1,87%
8,COc1ccc(CNC(=O)c2cc3ccccn3n2)c(OC)c1,71%
9,Cc1cc(C)c(NC(=O)CCS(=O)(=O)c2cc3c(cc2Cl)NC(=O)CO3)c(C)c1,80%
10,COc1cccc(OCc2nc3ccccc3n2Cc2ccccc2)c1,62%
11,Cc1ccc(NC(=O)CSc2nc3ccccc3c(=O)n2CCC(=O)NC2CCCCC2)cc1C,86%
12,CC(=O)NCCc1nc2ccccc2n1CCCCOc1ccc(Cl)cc1,61%
13,CCC(CC)C(=O)Nc1nnc(SCc2cc(=O)c3ccccc3[nH]2)s1,115%
14,CC1(c2ccc(Cl)cc2)CC(C)(C)N(C(=O)c2ccccc2)c2ccccc21 (stereo not given),-4% (active)
15,COc1ccc(OC)c(NC(=O)CCn2cnnn2)c1,80%
16,Cc1ccccc1CNC(=O)CN1C(=O)C2CCCCN2c2ccc(C(=O)N3CCCC3)cc21 (stereo not given),76%
17,CNS(=O)(=O)c1cn(CC(=O)Nc2ccc(C)cc2C)cc1S(=O)(=O)NC,117%
18,CC(C)(C)C(=O)CNS(=O)(=O)c1ccc(S(=O)(=O)NC2CCCCC2)cc1,79%
19,CCN(C(=O)Cn1c(=O)n(CCCS(=O)(=O)C2CCCCC2)c(=O)c2ccccc21)c1cccc(C)c1,87%
20,CCOC(=O)c1cc(S(=O)(=O)N2CCN(c3cccc(C)c3C)CC2)[nH]n1,81%
21,CCOC(=O)c1c(-c2ccccc2)oc2ccc(N(C(C)=O)S(=O)(=O)c3cc(C)ccc3C)cc12,54%
22,CCOC(=O)c1cc(S(=O)(=O)N2CCN(c3cccc(OC)c3)CC2)[nH]n1,108%
23,COc1ccc2cc(CNc3ccc(C)cc3)c(=O)n(CC(=O)Nc3ccc(C)cc3Cl)c2c1,102%

row,Compound,survival
1,CC(C)c1ccc(NC(=O)CSC2=Nc3ccccc3C3=NC(CCC(=O)NC4CCCCC4)C(=O)N23)cc1 (stereo not given),88%
2,COc1cc2c(cc1NC(=O)COc1ccc(Br)cc1)oc1ccccc12,72%
3,Cc1c(-c2cccc(NC(=O)Nc3ccc(Cl)cc3)c2)nc2ncccn12,-2% (active)
4,CC(=O)c1cccc(NC(=O)c2sc(-n3nc(C)c(CCC(C)C)c3C)nc2C)c1,53%
5,O=C(NCCCN1CCN(c2ccc(F)cc2)CC1)Nc1ccc(Cl)cc1,72%
6,CCCSc1nnc2c(n1)OC(c1ccc(Br)s1)Nc1ccccc1-2 (stereo not given),53%
7,COCCN1C(=O)c2[nH]nc(-c3ccccc3O)c2C1c1ccc(OCc2ccccc2)c(OC)c1 (stereo not given),13% (active)
8,COC(=O)c1c(NC(=O)CCCOc2ccc(C)cc2)sc2c1CCCC2,8% (active)
9,CCc1cccc(NC(=O)c2c(C)oc3nc(C)nc(N4CCCC4)c23)c1,103%
10,COc1cccc(C(=O)Nc2ccccc2-c2nc3ccccc3s2)c1,33% (active)
11,CCN(CC)S(=O)(=O)c1ccc(-c2nnc(SCC(=O)Nc3nc4ccccc4s3)o2)cc1,66%
12,CCCn1c(C(=O)OC)cc2c1ccn2C,78%
13,Cc1cc(N2CCN(c3cccc(C(F)(F)F)c3)CC2)n2nc(-c3ccccc3)nc2n1,41% (active)
14,Cc1cc2nc(-c3ccc(NC(=O)c4ccc(OCC(C)C)cc4)cc3)oc2cc1C,78%
15,O=C(NCc1ccco1)C(c1cccs1)N(C(=O)C1COc2ccccc2O1)c1cccc(O)c1 (stereo not given),63%
16,CCOc1ccc(-c2nc(SCC(=O)c3ccccc3)n[nH]2)cc1,179%
17,Cc1ccccc1NC(=O)CSC1=Nc2ccccc2C2=NC(CCC(=O)NCc3ccccc3)C(=O)N12 (stereo not given),89%
18,COc1ccc(CNC(=O)c2cc3cc4ccc(C)cc4nc3o2)cc1,74%
19,CC(C)(C)c1ccc(CN(Cc2ccco2)c2cnc(S(C)(=O)=O)nc2C(=O)Nc2ccc(F)cc2)cc1,102%
20,CC(=O)Nc1ccc(S(=O)(=O)N2CCN(c3ccc(C)c(C)c3)CC2)cc1,94%
21,CCc1ccc(S(=O)(=O)c2cn(Cc3ccccc3F)c3cc(OC)c(OC)cc3c2=O)cc1,70%
22,O=C(O)CCSc1nnnn1-c1ccccc1,73%
23,O=C(NCCc1ccccc1)c1ccc2c(c1)N(Cc1ccccc1)C(=O)c1ccccc1S2=O (stereo not given),70%

row,Compound,survival
1,COc1ccc(-c2cc(C(F)F)nc(-n3nc(C)cc3C)n2)cc1,91%
2,CCOc1ccccc1NC(=O)c1nnn(CC(=O)Nc2ccc(OC)c(OC)c2)c1N,91%
3,O=C(CCc1ccccc1)NCc1nc2cccnc2n1Cc1ccc(F)cc1,-4% (active)
4,CNC(=O)CN(C1CCCCC1)S(=O)(=O)c1ccc(C)cc1,75%
5,CCOC(=O)C(C)NC(=O)c1cc2c(=O)[nH]c3ccc(C)cc3c2s1 (stereo not given),57%
6,Cc1ccc(CCNC(=O)c2ccc3c(c2)N(Cc2ccccc2F)C(=O)c2ccccc2S3=O)cc1 (stereo not given),69%
7,COc1cc(C)ccc1OCCSc1nnc(-c2ccc(C)cc2)o1,55%
8,Cc1nc2nc(SCC(=O)NC(C)c3ccccc3)nn2c(C)c1Cc1c(F)cccc1Cl (stereo not given),68%
9,O=c1[nH]c2ccc(N=Cc3ccccc3C(F)(F)F)cc2[nH]1,71% (active)
10,Cc1cc(C)c(NC(=O)CCn2c(=O)c3cccn3c3ccccc32)c(C)c1,49%
11,CCN1C(=O)CC(C(=O)NC)SC1=Nc1cc(Cl)c(O)c(Cl)c1 (stereo not given),75%
12,CN(CCCNC(=O)c1cc2c(Cl)nc3ccccc3c2s1)Cc1ccccc1,55%
13,Cc1scc(CN2CCN(c3ccccc3F)CC2)c1C,64%
14,COc1ccccc1N1CCN(C(=O)c2ccc(Nc3nc4ccccc4n4nnnc34)cc2)CC1,59%
15,Cc1cccc2sc(N(CCN(C)C)C(=O)c3ccc4c(c3)OCCO4)nc12,119%
16,Cc1ccc(-c2csc(=Nc3ccccc3)n2Cc2ccc3c(c2)OCO3)cc1,73%
17,CCOC(=O)c1c(NC(=O)CCCOc2ccc(C)cc2)sc2c1CCC(C)C2 (stereo not given),10% (active)
18,Cc1cc(C)c(Cn2c3ccccc3c3cnn(CC(=O)N4CCCCCC4)c(=O)c32)c(C)c1,9% (active)
19,Cc1cc(C)c(Cn2c3ccccc3c3cnn(CC(=O)NCCc4ccccc4)c(=O)c32)c(C)c1,133%
20,CCc1cccc(CC)c1NC(=O)c1ccc2c(c1)CCN2S(=O)(=O)c1ccccc1,60%
21,Cc1c(Cl)cccc1NC(=O)CCn1c(=O)c2cccn2c2ccccc21,49%
